# System: PPARg:RXRa IVT, anti-PPARg (NR concentration 270 nM, RXRa partner concentration 90 nM)
# Test: PBM binding z-score (relative to random genomic background probes); higher = stronger binding; sequences stand for … in GC…GCGATTGACAGCGTAGAATGAAGG
# In short: (§1)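 Random background probes are the reference for binding z-scores. These scores derive from regression-normalized fluorescence on custom Agilent 4×180K protein-binding microarrays incubated 1 h with ligand-free nuclear receptor dimers. Binding was detected with antibodies against each partner (one per run).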
row,Sequence,PBM binding z-score
1,CCTTACGGGTCACGAGGTTATAACACGACGAGCG,5.17
2,GGAACGAGTGCATTCGAGTTGATAGCATGGCGAT,-0.6
3,TAGCCTCGGTCATGGGCCAGTATACCACGCGAAC,0.53
4,TCGAGTAGGTTAGGGGCATTGAGAATGGCGTCGA,1.45
5,CCTAGCTGGCCAGGGTCACTCAAGCATTTCGCTT,-0.187
6,CCAACTGGGGCATAAGGTTACCATAAGCCAGCCC,5.04
7,CTACCAAGGTGCACAAGGTCGTTGATTACTATTC,0.223
8,TCAGATAGGTAATACAGGTGAAAGTCGGCATCTA,1.82
9,GGAACGAGGGCATTCGAGTTAATAGCATGGCGAT,2.26
10,CCTAGCAGGCCAATCTGAGTCACTCAAGGCTTGA,0.0725
11,CTACCATGGTGAACAAGGTCGTTGATTACTATTC,0.434
12,ATCTCTAGATAAAGATAGTTCAGTGAATGCAAAT,-0.22
13,TCTAGTTTGTCACGGAGGTCACACACGACGGGTA,3.07
14,CAAACTAGGTCACCGGAAGGTCAAAGTGCGCATG,8.94
15,TCGAGTAGGTTAGTCGGCGCATTCAGCCAACATA,0.854
16,CCTAGCAGGCCACTCTGGGTCACTCAAGGCTTGA,3.22
17,TCATATAGGTAAATGCTATGTGAAAGTCCGATCT,2.05
18,AGTCAAAGTTCAGGACGAGGTAACGTCAAGCACG,1.89
19,TGTTAAAGTTCAAAGGTAACGTAAGTATCCACAC,3.26
20,AGAATGAGGTTATTAAGATCACGGAATTGCGGTC,3.23

row,Sequence,PBM binding z-score
1,CCTTACGGGTCACGGACAGGTTATAGCATTTGGA,4.87
2,CTCGAAAGGTCGGTTGAGGTGAGTATTCGGATAA,0.955
3,ACAGACAGGTGATGCAGGTAACTCAGGCTATCAT,0.729
4,CCATACGGGTCACTCCAGGTTATAGCATCGGAGT,3.66
5,TAGCCTAGGTCAGATCGGGCCATTATACGCTATA,1.34
6,CCCTACGGGTCACTCCAGGTTATAGCATCGGAGT,2.29
7,CCTACTGGGCCAAGGACATTGATCAGTCAAAGCA,3.05
8,TCTTGTAGATCAAGAAGGTTAAGAAAGCCTGAGT,0.53
9,CCTTACGGGTCACGAGGTTATAGCACGACGAGCG,5.69
10,CTACCAAGGTGAACAAGGCCGTTGATTACTATTC,2.16
11,GCAGACAGGTGAAACGCGGGTAACTCAGGGTGGC,0.724
12,CCAGACAGGTGAGAAGGTATCTCAGCCTCGATTA,0.119
13,CTACCAAGGTGAACAAGGTCGTGGATTACTATTC,3.01
14,CCTTACGGGTCACTCCAGGTTATAGAATCGGAGT,3.47
15,ATCTAAAGGTCGACGAGGTGAGTATACACCGTTT,2.35
16,ATACCTAGGTGATCGTGAGGTCGTTGATACTAAC,1.46
17,TAGTCTAGGTCAGATCGGGCCAGTATACGCTATA,4.5
18,AGTCAAAGTTCATCTAGGTAACGTACGATATGCT,4.13
19,CCGACTGGGGCAGAAAGGTTACCAGACCATCCGG,2.02
20,TCATATAGGTAAATGCTTGGTGAAAGTCCGATCT,2.04

# System: PPARg DBDmut:RXRa IVT, anti-PPARg (DBD mutation: PPARg1 K132A/R137A, NR concentration 270 nM, RXRa partner concentration 90 nM)
# Test: as above
# In short: as §1
row,Sequence,PBM binding z-score
1,CCTTACGGGTCACGAGGTTATAACACGACGAGCG,1.01
2,GGAACGAGTGCATTCGAGTTGATAGCATGGCGAT,-1.05
3,TAGCCTCGGTCATGGGCCAGTATACCACGCGAAC,-0.301
4,TCGAGTAGGTTAGGGGCATTGAGAATGGCGTCGA,-1.19
5,CCTAGCTGGCCAGGGTCACTCAAGCATTTCGCTT,-0.962
6,CCAACTGGGGCATAAGGTTACCATAAGCCAGCCC,0.045
7,CTACCAAGGTGCACAAGGTCGTTGATTACTATTC,0.019
8,TCAGATAGGTAATACAGGTGAAAGTCGGCATCTA,0.894
9,GGAACGAGGGCATTCGAGTTAATAGCATGGCGAT,-0.564
10,CCTAGCAGGCCAATCTGAGTCACTCAAGGCTTGA,-1.14
11,CTACCATGGTGAACAAGGTCGTTGATTACTATTC,0.343
12,ATCTCTAGATAAAGATAGTTCAGTGAATGCAAAT,0.441
13,TCTAGTTTGTCACGGAGGTCACACACGACGGGTA,0.895
14,CAAACTAGGTCACCGGAAGGTCAAAGTGCGCATG,1.75
15,TCGAGTAGGTTAGTCGGCGCATTCAGCCAACATA,-1.61
16,CCTAGCAGGCCACTCTGGGTCACTCAAGGCTTGA,-0.679
17,TCATATAGGTAAATGCTATGTGAAAGTCCGATCT,1.25
18,AGTCAAAGTTCAGGACGAGGTAACGTCAAGCACG,0.047
19,TGTTAAAGTTCAAAGGTAACGTAAGTATCCACAC,2.15
20,AGAATGAGGTTATTAAGATCACGGAATTGCGGTC,1.05

row,Sequence,PBM binding z-score
1,CCTTACGGGTCACGGACAGGTTATAGCATTTGGA,1.03
2,CTCGAAAGGTCGGTTGAGGTGAGTATTCGGATAA,-0.267
3,ACAGACAGGTGATGCAGGTAACTCAGGCTATCAT,0.0271
4,CCATACGGGTCACTCCAGGTTATAGCATCGGAGT,-0.54
5,TAGCCTAGGTCAGATCGGGCCATTATACGCTATA,-0.598
6,CCCTACGGGTCACTCCAGGTTATAGCATCGGAGT,-0.814
7,CCTACTGGGCCAAGGACATTGATCAGTCAAAGCA,-0.364
8,TCTTGTAGATCAAGAAGGTTAAGAAAGCCTGAGT,-0.357
9,CCTTACGGGTCACGAGGTTATAGCACGACGAGCG,1.85
10,CTACCAAGGTGAACAAGGCCGTTGATTACTATTC,0.257
11,GCAGACAGGTGAAACGCGGGTAACTCAGGGTGGC,-0.459
12,CCAGACAGGTGAGAAGGTATCTCAGCCTCGATTA,-1.02
13,CTACCAAGGTGAACAAGGTCGTGGATTACTATTC,1.26
14,CCTTACGGGTCACTCCAGGTTATAGAATCGGAGT,1.31
15,ATCTAAAGGTCGACGAGGTGAGTATACACCGTTT,0.97
16,ATACCTAGGTGATCGTGAGGTCGTTGATACTAAC,0.324
17,TAGTCTAGGTCAGATCGGGCCAGTATACGCTATA,1.78
18,AGTCAAAGTTCATCTAGGTAACGTACGATATGCT,1.4
19,CCGACTGGGGCAGAAAGGTTACCAGACCATCCGG,-0.764
20,TCATATAGGTAAATGCTTGGTGAAAGTCCGATCT,1.15
